Results on 66 compounds are retold here after the antibiotic and cytotoxicity screens of Wong et al. (2023).

Among all 39,000 compounds or so, about 3,300 (8.5%) were called active. Only a selection was taken, and actives are over-represented in it overall.

This assay relates to HepG2. The assay can be described thus: cytotoxicity call (relative viability < 0.9). The conditions noted are these: 10 µM.
Take `COc1ccc(S(=O)(=O)N(C)C[C@@H]2Oc3cc(-c4ccccc4OC)ccc3S(=O)(=O)N([C@@H](C)CO)C[C@H]2C)cc1`: the cytotoxicity call was “inactive”.

`COc1ccc(CN(C)C[C@@H]2OCCCC[C@H](C)Oc3ccc(NC(=O)Nc4c(C)noc4C)cc3C(=O)N([C@H](C)CO)C[C@H]2C)cc1`: the cytotoxicity call is “inactive”.

Take `CN1CCN(C(=O)C[C@H]2CC[C@H]3[C@@H](COC[C@H](O)CN3C(=O)C3CCOCC3)O2)CC1`: the cytotoxicity call was “inactive”.

In the case of `C[C@@H]1CCCCO[C@H](CN(C)Cc2ccc(Cl)c(Cl)c2)[C@H](C)CN([C@@H](C)CO)C(=O)c2cc(NS(=O)(=O)c3ccc(F)cc3)ccc2O1`, the cytotoxicity call was “active”.

Turning to `C[C@@H]1CN([C@H](C)CO)C(=O)Cc2cc(NC(=O)NC3CCCCC3)ccc2O[C@H]1CN(C)Cc1ccc(C(F)(F)F)cc1`, the cytotoxicity call was “inactive”.

For the compound `C[C@@H]1CCCCO[C@@H](CN(C)S(=O)(=O)c2ccccc2)[C@@H](C)CN([C@@H](C)CO)C(=O)c2cc(NC(=O)Nc3cccc4ccccc34)ccc2O1`, the cytotoxicity call was “inactive”.

As for `CCNC(=O)C[C@H]1CC[C@H](NC(=O)C2CC2)[C@H](CO)O1`, the cytotoxicity call was “inactive”.

In the case of `Cc1ccc(S(=O)(=O)Nc2ccc3c(c2)C(=O)N([C@H](C)CO)C[C@H](C)[C@H](CN(C)C(=O)Cc2ccccc2)OCCCC[C@H](C)O3)cc1`, the cytotoxicity call is “inactive”.

Regarding `C[C@@H]1CN([C@H](C)CO)C(=O)c2cccc(NS(=O)(=O)c3ccccc3)c2O[C@@H]1CN(C)S(=O)(=O)c1cccs1`, the cytotoxicity call is “inactive”.

As to `C[C@@H]1CN([C@@H](C)CO)C(=O)c2cc(NS(=O)(=O)c3cn(C)cn3)ccc2O[C@@H]1CN(C)C(=O)NC1CCCCC1`, the cytotoxicity call is “inactive”.

Consider `C[C@H]1CN([C@@H](C)CO)C(=O)Cc2cc(NS(=O)(=O)c3ccc(F)cc3)ccc2O[C@@H]1CN(C)Cc1ccncc1`, for which the cytotoxicity call was “inactive”.

On to `COc1ccc(NC(=O)Nc2ccc3c(c2)C(=O)N([C@@H](C)CO)C[C@@H](C)[C@H](CN(C)Cc2ccccc2)OCCCC[C@H](C)O3)cc1`, for which the cytotoxicity call is “active”.

Take `CO[C@@H]1CN(C)C(=O)c2ccc(NC(=O)C3CC3)cc2OC[C@H](C)N(C(=O)C2CCOCC2)C[C@@H]1C`: the cytotoxicity call is “inactive”.

Consider `CCCC(=O)Nc1ccc2c(c1)C(=O)N(C)[C@@H]1CC[C@@H](CC(=O)NCCN3CCCCC3)O[C@H]1CO2`, for which the cytotoxicity call is “inactive”.

In the case of `COc1ccc(S(=O)(=O)N[C@H]2C=C[C@@H](CC(=O)NCCc3ccncc3)O[C@@H]2CO)cc1`, the cytotoxicity call was “inactive”.

Regarding `COc1ccc2c3c(n(c2c1)C)[C@@H](CO)N(C[C@]13CCN(CC1)C(=O)c1cnccn1)C(=O)c1cnccn1`, the cytotoxicity call was “inactive”.

In the case of `O=C(CCCCCCC(=O)Nc1ccc([C@H]2O[C@@H](CSc3nc4ccccc4o3)C[C@H](c3ccccc3)O2)cc1)NO`, the cytotoxicity call was “active”.

On to `CC[C@@H](C)n1ncn(-c2ccc(N3CCN(c4ccc(OC[C@H]5CO[C@](Cn6cncn6)(c6ccc(Cl)cc6Cl)O5)cc4)CC3)cc2)c1=O`, for which the cytotoxicity call was “active”.

As for `C[C@@H]1CN([C@@H](C)CO)C(=O)Cc2cc(NC(=O)Nc3ccc(F)cc3)ccc2O[C@@H]1CN(C)S(=O)(=O)c1cn(C)cn1`, the cytotoxicity call was “inactive”.

Consider `C[C@H](CO)N1C[C@H](C)[C@H](CN(C)C(=O)Nc2ccc(C(F)(F)F)cc2)Oc2ccc(NC(=O)Nc3cccc4ccccc34)cc2CC1=O`, for which the cytotoxicity call was “inactive”.

With `CCS(=O)(=O)NCC[C@H]1CC[C@H](NS(=O)(=O)c2ccccc2C)[C@@H](CO)O1`, the cytotoxicity call is “inactive”.

`COc1ccc(NC(=O)Nc2ccc3c(c2)C(=O)N([C@@H](C)CO)C[C@H](C)[C@H](CN(C)C(=O)Nc2ccc(C(F)(F)F)cc2)OCCCC[C@H](C)O3)cc1`: the cytotoxicity call was “inactive”.

Regarding `C[C@H](CO)N1C[C@H](C)[C@@H](CN(C)Cc2ccc(C(=O)Nc3ccccc3N)cc2)Oc2ccc(NS(=O)(=O)c3ccc(Cl)cc3)cc2CC1=O`, the cytotoxicity call is “inactive”.

For the compound `CCCCC(O)c1ccccc1` (centres undefined), the cytotoxicity call was “inactive”.

As for `C[C@@H]1CCCCO[C@H](CN(C)CC2CCCCC2)[C@H](C)CN([C@H](C)CO)C(=O)c2cc(NC(=O)Nc3ccc4c(c3)OCO4)ccc2O1`, the cytotoxicity call is “inactive”.

Turning to `O=c1ccn([C@@H]2O[C@H](CO)[C@@H](O)[C@H]2O)c(=O)[nH]1`, the cytotoxicity call was “inactive”.

For `C[C@H](CO)N1C[C@H](C)[C@@H](CN(C)S(=O)(=O)c2ccccc2)Oc2c(NS(=O)(=O)c3ccc(F)cc3)cccc2C1=O`, the cytotoxicity call was “inactive”.

As for `C[C@@H]1CN([C@H](C)CO)C(=O)CCCn2cc(nn2)CO[C@H]1CN(C)C(=O)Nc1ccc(C(C)(C)C)cc1`, the cytotoxicity call is “inactive”.

Take `C[C@@H]1CN([C@@H](C)CO)C(=O)c2cc(NS(=O)(=O)c3ccc(F)cc3)ccc2O[C@@H]1CN(C)S(=O)(=O)c1cccs1`: the cytotoxicity call is “inactive”.

In the case of `CC(C)NC(=O)N(C)C[C@H]1Oc2ccc(NC(=O)CCC(F)(F)F)cc2C(=O)N([C@H](C)CO)C[C@H]1C`, the cytotoxicity call was “inactive”.

With `C[C@@H]1CN([C@H](C)CO)C(=O)c2cc(NC(=O)Nc3ccc4c(c3)OCO4)ccc2O[C@@H](C)CCCCO[C@@H]1CN(C)Cc1ccccc1`, the cytotoxicity call was “inactive”.

Consider `C[C@@H](NC(=O)C[C@@H]1CC[C@@H](NC(=O)CN2CCOCC2)[C@@H](CO)O1)c1ccccc1`, for which the cytotoxicity call was “inactive”.

Regarding `COCC(=O)N(C)C[C@@H]1Oc2cc(C#Cc3ccccc3)ccc2S(=O)(=O)N([C@H](C)CO)C[C@@H]1C`, the cytotoxicity call was “inactive”.

With `COc1ccc(NC(=O)Nc2ccc3c(c2)C(=O)N([C@H](C)CO)C[C@@H](C)[C@H](CN(C)C(=O)Cc2ccccc2)OCCCC[C@H](C)O3)cc1`, the cytotoxicity call was “inactive”.

`COc1ccc(NC(=O)Nc2ccc3c(c2)C(=O)N([C@H](C)CO)C[C@@H](C)[C@H](CN(C)S(C)(=O)=O)O3)cc1`: the cytotoxicity call was “active”.

As to `Cc1cc(C(=O)Nc2cccc3c2O[C@H](CN(C)S(=O)(=O)c2ccc(F)cc2)[C@@H](C)CN([C@@H](C)CO)C3=O)n(C)n1`, the cytotoxicity call was “inactive”.

`C[C@@H]1CN([C@@H](C)CO)C(=O)c2cc(NS(=O)(=O)c3cn(C)cn3)ccc2O[C@@H](C)CCCCO[C@H]1CN(C)Cc1ccc(C(F)(F)F)cc1`: the cytotoxicity call is “inactive”.

`COc1cccc(NC(=O)N(C)C[C@@H]2Oc3ncc(C#Cc4cccnc4)cc3C(=O)N([C@@H](C)CO)C[C@H]2C)c1`: the cytotoxicity call was “inactive”.

Take `CCCCCCO[C@H](C)c1c(c/2[nH]c1/C=C/1\N=C(/C=C/3\NC4=C(CC(=O)C4=C3C)C3=N/C(=C2)[C@@H](C)[C@@H]3CCC(=O)O)C(=C1C)CC)C`: the cytotoxicity call was “active”.

For `O=C1CN(N=Cc2ccc([N+](=O)[O-])o2)C(=O)N1`, the cytotoxicity call was “active”.

Regarding `C[C@H](CO)N1C[C@H](C)[C@H](CN(C)Cc2ccc(C(=O)Nc3ccccc3N)cc2)Oc2ccc(NC(=O)Nc3ccccc3)cc2C1=O`, the cytotoxicity call was “inactive”.

In the case of `C[C@H]1CN([C@@H](C)CO)C(=O)c2cccc(NC(=O)C3CCOCC3)c2O[C@H]1CN(C)S(=O)(=O)c1ccccc1`, the cytotoxicity call was “inactive”.

For `C[C@H]1CN([C@@H](C)CO)C(=O)Cc2cc(NC(=O)Nc3ccc(C(F)(F)F)cc3)ccc2O[C@@H]1CN(C)S(=O)(=O)c1ccc(Cl)cc1`, the cytotoxicity call is “active”.

For `COc1cc(-c2ccc(NN=C3C=Cc4c(S(=O)(=O)O)cc(S(=O)(=O)O)c(N)c4C3=O)c(OC)c2)ccc1NN=C1C=Cc2c(S(=O)(=O)O)cc(S(=O)(=O)O)c(N)c2C1=O`, the cytotoxicity call is “active”.

In the case of `O=C(CC1CC1)NCc1cnc2n1CCNCC2`, the cytotoxicity call was “inactive”.

`C[C@@H]1CN([C@@H](C)CO)C(=O)c2cc(NS(C)(=O)=O)ccc2O[C@H]1CN(C)C(=O)Nc1ccc2c(c1)OCO2`: the cytotoxicity call was “inactive”.

Take `CN1C(=O)c2cc(NC(=O)c3cccs3)ccc2OC[C@@H]2O[C@@H](CC(=O)NCC(F)(F)F)CC[C@@H]21`: the cytotoxicity call was “inactive”.

Regarding `C[C@@H]1CN([C@@H](C)CO)C(=O)c2cccc(NC(=O)Nc3ccc4c(c3)OCO4)c2O[C@@H]1CN(C)Cc1ccc(C(F)(F)F)cc1`, the cytotoxicity call was “inactive”.

As to `CC(C)NC(=O)Nc1cccc2c1O[C@@H](CN(C)C(=O)Nc1ccc3c(c1)OCO3)[C@@H](C)CN([C@@H](C)CO)C2=O`, the cytotoxicity call was “inactive”.

As for `C[C@@H]1CN([C@@H](C)CO)S(=O)(=O)c2ccc(C#Cc3cccnc3)cc2O[C@H]1CN(C)C(=O)Nc1ccc2c(c1)OCO2`, the cytotoxicity call is “inactive”.

In the case of `C[C@@H]1CCCCO[C@@H](CN(C)C(=O)Nc2cccc3ccccc23)[C@H](C)CN([C@H](C)CO)C(=O)c2cc(NS(C)(=O)=O)ccc2O1`, the cytotoxicity call is “inactive”.

For `C[C@H]1CN([C@@H](C)CO)C(=O)c2cc(NS(=O)(=O)c3ccc(Cl)cc3)ccc2O[C@@H]1CN(C)Cc1ccc(Cl)c(Cl)c1`, the cytotoxicity call is “active”.

`C[C@@H]1CCCCO[C@@H](CN(C)C(=O)Nc2ccccc2)[C@H](C)CN([C@@H](C)CO)C(=O)c2cc(NS(=O)(=O)c3ccc(F)cc3)ccc2O1`: the cytotoxicity call was “inactive”.

Consider `CSc1nc(-c2ccccc2)cc(-c2cccs2)c1C#N`, for which the cytotoxicity call is “inactive”.

As to `C[C@H]1CN([C@@H](C)CO)C(=O)c2cccc(NC(=O)Nc3ccc4c(c3)OCO4)c2O[C@H]1CN(C)Cc1ccc(C(F)(F)F)cc1`, the cytotoxicity call is “inactive”.

For the compound `C[C@@H]1CN([C@H](C)CO)C(=O)c2cc(NC(=O)c3ccccc3)ccc2O[C@@H](C)CCCCO[C@@H]1CN(C)Cc1ccc(C(F)(F)F)cc1`, the cytotoxicity call is “inactive”.

On to `O=C(C[C@H]1CC[C@@H]2[C@H](COC[C@@H](O)CN2S(=O)(=O)c2ccccc2F)O1)NCc1ccccc1Cl`, for which the cytotoxicity call was “inactive”.

With `CC=Cc1ccc2n(c1=O)C[C@@H]1[C@@H](CO)[C@H](C(=O)NCCc3cn(C)cn3)N(C(=O)CC)[C@H]21`, the cytotoxicity call was “inactive”.

`O=C(CCCCCCC(=O)Nc1ccc([C@H]2C[C@H](c3ccccc3)O[C@H](c3ccc(Oc4ccccc4)cc3)O2)cc1)NO`: the cytotoxicity call is “inactive”.

For `COc1ccc(C(=O)Nc2ccc(CN3C(=O)[C@@]4(O[C@@H](CC(=O)N(CCO)Cc5ccccc5)[C@H]([Si](C)(C)c5ccc(OC)cc5)[C@H]4C)c4ccccc43)cc2)cc1`, the cytotoxicity call was “inactive”.

In the case of `COc1cccc(NC(=O)N2C[C@@H](O)COC[C@@H]3O[C@H](CC(=O)NCCCN4CCOCC4)CC[C@H]32)c1`, the cytotoxicity call is “inactive”.

As to `C[C@@H]1CCCCO[C@H](CN(C)S(=O)(=O)c2cn(C)cn2)[C@@H](C)CN([C@@H](C)CO)C(=O)c2cc(NS(=O)(=O)c3cn(C)cn3)ccc2O1`, the cytotoxicity call was “inactive”.

With `C[C@@H]1CN([C@@H](C)CO)C(=O)Cc2cc(NC(=O)CCC(F)(F)F)ccc2O[C@@H]1CN(C)S(=O)(=O)c1cccs1`, the cytotoxicity call is “inactive”.

As for `C[C@@H]1CN([C@H](C)CO)C(=O)c2cccc(NS(=O)(=O)c3ccc(F)cc3)c2O[C@H]1CN(C)S(=O)(=O)c1cn(C)cn1`, the cytotoxicity call was “inactive”.

With `C[C@H]1CN([C@@H](C)CO)C(=O)Cc2cc(NC(=O)Cc3cn(C)c4ccccc34)ccc2O[C@H]1CN(C)S(=O)(=O)c1cn(C)cn1`, the cytotoxicity call was “inactive”.

Take `O=C(CN1C(=O)c2cccc3cccc(c23)C1=O)N1CCN(CCN2C(=O)[C@@H]3[C@@H](C2=O)[C@@H]2C=C[C@@H]3C2)CC1`: the cytotoxicity call was “inactive”.
